CHX counter: Cycloheximide Counterscreen for Small Molecule Inhibitors of Shiga Toxin; cell reporter, cycloheximide protein synthesis inhibition counterscreen; max response, %; 300,000 tested, 12% active; AID 2314, 2010; in the data active means max response mostly above about 13%, no sharp cut-off; inactive means mostly below about 14%; further: read at 38.3 µM for the half of the compounds with a filed dose; 0% is about no effect
LmPK inhibitor: qHTS Assay for Inhibitors of Leishmania Mexicana Pyruvate Kinase (LmPK); Q27686; purified LmPK, Kinase-Glo ATP luminescence, 1 h; Potency, µM (series often up to 57.5 µM), without a hit: at the highest dose activity change, negative = inhibition, most hits filed as inhibitors; 290,000 tested, 0.37% active; further: potency means the concentration at half of the fitted maximal effect; on the % scale 0 is the no-effect control and ±100 the full control effect
Target sequence (Q27686 whole entry, looked up): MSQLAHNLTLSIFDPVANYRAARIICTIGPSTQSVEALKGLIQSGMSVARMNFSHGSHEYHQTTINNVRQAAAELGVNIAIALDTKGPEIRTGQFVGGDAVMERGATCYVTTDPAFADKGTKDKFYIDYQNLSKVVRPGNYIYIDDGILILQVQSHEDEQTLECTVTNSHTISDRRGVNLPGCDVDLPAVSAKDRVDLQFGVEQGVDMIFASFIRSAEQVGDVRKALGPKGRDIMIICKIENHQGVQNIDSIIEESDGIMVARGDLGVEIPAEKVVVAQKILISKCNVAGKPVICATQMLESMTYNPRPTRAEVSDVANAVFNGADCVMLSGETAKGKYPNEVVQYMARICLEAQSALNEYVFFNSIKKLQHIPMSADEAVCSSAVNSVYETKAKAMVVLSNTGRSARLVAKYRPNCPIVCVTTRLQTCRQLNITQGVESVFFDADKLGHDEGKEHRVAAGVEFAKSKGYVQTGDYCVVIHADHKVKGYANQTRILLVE
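Screened at intermediate enzyme activity to detect both inhibitors and activators: LmPK at 0.1 nM, with a 0.5 nM enzyme column as activation reference. PEP 0.5 mM, ADP 0.1 mM; ATP detected by luminescence after 1 h.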
Pf growth 48h: Primary qHTS for delayed death inhibitors of the malarial parasite plastid, 48 hour incubation. 310,000 tested, 5.9% active. Potency, µM (highest dose often 28.7 µM), for the others: at the top dose activity change, negative = inhibition, most hits filed as inhibitors. AID 504832, 2011. P. falciparum luciferase growth in erythrocytes, 48 h; further: potency means the concentration at half of the fitted maximal effect; on the % scale 0 is the no-effect control and ±100 the full control effect
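Cell-based growth assay: transgenic P. falciparum expressing firefly luciferase, cultured in red cells within RPMI 1640 containing 0.5% w/v Albumax, 24 mM bicarbonate and gentamycin. A drop in luciferase activity indicates inhibition.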
Shiga inhibitor: A qHTS for Small Molecule Inhibitors of Shiga Toxin; Vero cells, Shiga toxin protein synthesis inhibition reporter; inhibition, % at 38.7 µM; 290,000 tested, 9.2% active; in the data active means inhibition mostly above about 28%, no sharp cut-off; inactive means mostly below about 43%; further: 0% is about no effect
Pf growth 96h: Primary qHTS for delayed death inhibitors of the malarial parasite plastid, 96 hour incubation; P. falciparum luciferase reporter growth, 96 h; Potency, µM (titrated, usually from 28.7 µM), without a hit: at the highest dose activity change, negative = inhibition, usual class: inhibitors; 320,000 tested, 6.9% active; AID 504834, 2011; further: potency means the concentration at half of the fitted maximal effect; on the % scale 0 is the no-effect control and ±100 the full control effect
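P. falciparum expressing integrated firefly luciferase, in erythrocytes at 2% hematocrit, 0.05% parasitemia, incubated with compounds 96 h at 37 C, 5% CO2. Growth inhibition read as loss of luminescence; two-generation exposure targets delayed-death apicoplast inhibitors.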
* = called active by the depositor; ? = inconclusive; . = no result shown; [ ] = remark or other dose. This is a sample that favours compounds with a hit; in the whole collection about 22% have one here. Unless noted, the call rests on the fitted dose curve; in most records, active means well fitted inhibition curve with a large enough effect; inconclusive means small, poorly fitted or top-dose-only effect, or another doubt; inactive means no such curve, though single readings can be large or run the other way.

SMILES	CHX counter	LmPK inhibitor	Pf growth 48h	Shiga inhibitor	Pf growth 96h
Cc1c([N+](=O)[O-])c(C(=O)Nc2ccc3c(c2)OCCO3)nn1C	51.6*	14.1µM*	164.2%	85.0*	.
C=CCc1c(C)nc(-c2ccccc2)nc1Nc1ccccc1O	-2.0	1.5%	5.22µM*	9.4	?
Cc1ccc(NC(=O)CCNS(=O)(=O)c2ccc3c(c2)oc(=O)n3C)c(C)c1	-4.3	1.6%	?	-4.0	11.7µM*
CN(C)CCC=C1c2ccccc2C=Cc2ccccc21	.	.	11.7µM*	.	?
COC(=O)c1ccccc1NC(=S)N(Cc1ccc2c(c1)OCO2)Cc1cc2ccc(OC)cc2[nH]c1=O	-0.6	0.6%	9.28µM*	-10.1	34.3%
O=S(=O)(O)c1c(NS(=O)(=O)c2ccccc2)ccc2ccccc12	3.6	.	.	10.5	.
Cc1cccc(NC(=O)CN2C(=O)N/C(=C\c3ccc(N4CCOCC4)cc3)C2=O)c1	39.2*	-5.3%	45.4%	68.2*	?
O=C(Cn1[nH]c(=O)c2ccccc2c1=O)OCC(=O)c1ccccc1Cl	.	.	1.3%	.	-3.7%
Cc1c(C#N)c2ccccc2n1CCOc1ccccc1F	-2.5	4.1%	1.17µM*	-5.5	2.94µM*
Cc1[nH]c(=O)c(C(=O)/C=C/c2ccccc2F)c2c1CCCC2	-2.7	2.1%	3.29µM*	-14.0	5.22µM*
Nc1ccc(NC(=O)c2ccccc2)c2c1C(=O)c1ccccc1C2=O	1.1	-6.8%	18.0%	-4.4	?
O=C(CNC(=O)/C=C/c1ccco1)N=Nc1c(O)[nH]c2ccccc12	-2.4	12.0%	22.7%	-9.5	0.5%
Cc1ncoc1C(=O)NC1CCCc2c1cnn2-c1ccc(C(C)(C)C)cc1 (centres undefined)	3.6	-2.0%	?	-1.3	8.5%
COc1ccc2c(c1)CC/C(=C/c1cc(OC)c(OC)c(OC)c1)C2=O	5.9	-4.6%	?	30.2	14.7µM*
CC(C)C[C@@H](CN(C)N=O)N(C[C@H](Cc1ccccc1)N(CCc1ccccc1)N=O)N=O	1.9	0.8%	?	-12.0	?
O=C(c1ccc(Cl)cc1)N1CCc2ccccc21	32.8*	-1.3%	6.1%	46.0	?
Cc1nnc(SCC(=O)NC(=O)Nc2ccc3c(c2)OCCO3)s1	30.4*	-3.2%	109.4%	44.7*	-5.1%
FC(F)(F)c1cccc(N2CCc3cn[nH]c32)c1	23.4*	-0.8%	36.7%	32.5*	28.9%
N#Cc1nc(-c2cccc3ccccc23)oc1NCC1CCCO1 (centres undefined)	51.7*	-1.0%	46.0%	65.5*	4.0%
N#C/C(=C/c1ccc(N2CCOCC2)o1)c1ccc(Cl)cc1	35.5*	-1.2%	159.7%	37.5	218.1%
COc1ccc(C2/C(=C(/O)c3ccc(C)cc3)C(=O)C(=O)N2C)c(OC)c1 (centres undefined)	-2.0	-2.4%	46.0%	-6.7	?
Cc1ccc(NC(=O)CN(C)C(=O)COC(=O)C2=COCCO2)cc1	.	.	?	.	17.1%
COCCCn1c(=O)c2sccc2n2c(CCCC(=O)NCc3ccc(OC)cc3)nnc12	0.6	-0.4%	-6.3%	-1.3	?
Brc1ccc(CSc2nnc3ccccn23)cc1	25.6*	1.2%	22.7%	49.7*	14.4%
Cc1cccc(C(=O)NCC(=O)NC2CCC(C)CC2)c1 (centres undefined)	.	.	-2.2%	.	27.7%
SMILES	CHX counter	LmPK inhibitor	Pf growth 48h	Shiga inhibitor	Pf growth 96h
Nc1ccc(C(=O)Oc2ccccc2)c(O)c1	.	.	67.9%	.	28.9%
COc1ccc(S(=O)(=O)N2CCCC2CNC(=O)C(=O)NCc2ccccn2)cc1 (centres undefined)	.	.	?	.	-6.2%
CCNc1nc(NC(C)C)nc(ON=C(C)C)n1	-1.1	0.7%	8.28µM*	-6.5	?
COCCN(CC(=O)Nc1ccccc1C(F)(F)F)C(=O)c1ccc(-n2cccn2)cc1	.	.	-24.5%	.	-6.6%
C[n+]1ccccc1/C=C/c1ccc(F)c(F)c1	-2.2	4.0%	?	.	0.0%
O=C(Cc1ccccc1F)OCC(=O)N1CCc2ccccc21	63.8*	-1.3%	86.9%	97.4*	10.8%
CC(CN1C(C)CCCC1C)OC(=O)c1cccc(Br)c1 (centres undefined)	-1.8	7.7%	10.3%	-12.6	26.8%
CC(=O)c1ccc(N2Cc3ccccc3/C2=N\C(=O)Nc2ccc(Cl)cc2)cc1	43.2*	0.9%	68.9%	33.0*	209.9%
Cc1ccc(NC(=S)NCc2ccc3c(c2)OCO3)cc1	6.9	2.5%	12.5%	5.7	0.0%
O=[N+]([O-])c1cnc2nc(-c3ccncc3)nn2c1O	-2.8	12.6µM*	37.0%	-23.0	58.6%
CC(CCN1C(Nc2ccccc2)=NC[C@@H]1C)c1ccccc1 (some centres undefined)	-3.1	-0.3%	-23.1%	-4.6	-15.7%
NC(N)=NC(=O)c1nc(Cl)c(N)nc1N	-3.9	12.9%	3.79µM*	-14.2	?
C/C(=N\NC(N)=S)c1ccccc1	4.2	0.8%	-28.0%	18.6	?
CC(Sc1ccc(S(=O)(=O)N2CCOCC2)cn1)C(=O)Nc1ccc(Cl)cc1Cl (centres undefined)	.	.	11.7µM*	.	?
Cc1ccc(C(=O)NC(=S)N2CCN(C)CC2)cc1	21.3*	-2.2%	30.5%	87.6*	.
O=C(Nc1cc(S(=O)(=O)N2CCCCC2)ccc1N1CCOCC1)c1cc(=O)[nH]c2ccccc12	-2.0	-2.9%	?	-2.1	8.28µM*
Clc1ncccc1-c1nnn(-c2ccccc2Br)n1	34.0*	-6.2%	103.8%	72.9*	134.1%
NC1=C(Br)C(=O)c2ccccc2C1=O	31.4*	-29.4%	2.62µM*	81.1*	1.04µM*
CCOc1ccc(CNC(=S)NCc2ccc(OCC)cc2)cc1	11.4*	-2.9%	18.5%	9.1	7.4%
COC(=O)N1C2=C(c3ccccc3[C@@H]1CC(=O)Nc1ccc3cc4ccccc4cc3c1)[C@@H]1C(=O)N(c3ccccc3)C(=O)[C@@H]1[C@H](C)C2	.	-2.9%[11.5 µM]	.	.	.
O=C(c1cc(Cl)ccc1Cl)N1CCc2ccccc21	-3.4	-1.3%	-11.7%	-3.2	?
CC(C)CCNC(=O)Cc1csc(-c2ccccc2)n1	13.0	2.0%	1.9%	26.1	24.2%
CCCCSc1cc(C)nc(N)n1	31.2*	-4.0%	74.0%	54.3*	5.7%
CCOC(=O)c1sc(NNC(=O)c2ccc(C)cc2)nc1C	11.8	2.0%	?	22.8	-8.0%
O=C(NCC1(c2ccccc2)CCCC1)C1(c2ccccc2)CCCC1	-2.1	-1.5%	?	1.6	2.62µM*
CCCCCCCCCC(=O)O[C@H]1CC[C@H]2[C@@H]3CCC4=CC(=O)CC[C@]4(C)[C@H]3CC[C@]12C	.	.	12µM*	.	8.49µM*
O=C(Oc1ccc(-c2nnco2)cc1)N1CCCCC1	24.9*	0.9%	40.2%	35.4*	.
